Results as given in the supplement of paper PMC12808144.
Structures can show the parent of a compound that is named as a salt. A number with no mark means an inactive call.

Tested on: NHEM-hTERT
Experiment: cell viability relative to DMSO control (fraction of DMSO control); higher = less cytotoxic, active = 0.5 or less
Conditions: 1 µM; 120 h
Outline: (§1)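 For 120 h, duplicate wells of 384-well plates held 1 µM of each of 315 approved anti-cancer drugs (TargetMol), spotted acoustically before cells were added in 40 µl per well. Immortalized NHEM-hTERT melanocytes were seeded at 2500/well, and patient-derived Mel-DCC-11 plus its resistant subline Mel-DCC-11-R at 1500/well. The subline was run both without and with 8 µM of its selecting drug, and ATPlite 1step luminescence was read. Viability was normalised to vehicle-treated wells and averaged over the two replicates.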

| SMILES | cell viability |
| --- | --- |
| Cl.N=C1CCCN1Cc1[nH]c(=O)[nH]c(=O)c1Cl.O=c1[nH]c(=O)n([C@H]2C[C@H](O)[C@@H](CO)O2)cc1C(F)(F)F.O=c1[nH]c(=O)n([C@H]2C[C@H](O)[C@@H](CO)O2)cc1C(F)(F)F | 0.967 |
| CC(C)(C#N)c1cc(Cn2cncn2)cc(C(C)(C)C#N)c1 [Anastrozole] | 1.02 |
| COc1ccc2c(c1OC)C(=O)O[C@@H]2[C@H]1c2c(cc3c(c2OC)OCO3)CC[NH+]1C.[Cl-] [Noscapine hydrochloride] | 1.13 |

Tested on: Mel-DCC-11-R
Experiment: cell viability relative to DMSO control (fraction of DMSO control); higher = less cytotoxic, active = 0.8 or less
Conditions: 1 µM; 120 h; vemurafenib co-treatment 0 µM
Outline: as §1

| SMILES | cell viability |
| --- | --- |
| CNC(=O)c1cc(Oc2ccc(NC(=O)Nc3ccc(Cl)c(C(F)(F)F)c3)cc2)ccn1.Cc1ccc(S(=O)(=O)O)cc1 [Sorafenib tosylate] | 1.02 |
| Cc1ccc(Nc2nccc(N(C)c3ccc4c(C)n(C)nc4c3)n2)cc1S(N)(=O)=O [Pazopanib] | 1.07 |
| CC[C@]1(O)C[C@@H]2C[N@@](CCc3c([nH]c4ccccc34)[C@@](C(=O)OC)(c3cc4c(cc3OC)N(C)[C@H]3[C@@](O)(C(=O)OC)[C@H](OC(C)=O)[C@]5(CC)C=CCN6CC[C@]43[C@@H]65)C2)C1.O=S(=O)(O)O [Vinblastine sulfate] | 0.488 (active) |
| [Cl][Pt+2][Cl] [Cisplatin] | 1.08 |
| CCNC(=O)[C@@H]1CCCN1C(=O)[C@H](CCCN=C(N)N)NC(=O)[C@H](CC(C)C)NC(=O)[C@@H](CC(C)C)NC(=O)[C@H](Cc1ccc(O)cc1)NC(=O)[C@H](CO)NC(=O)[C@H](Cc1c[nH]c2ccccc12)NC(=O)[C@H](Cc1cnc[nH]1)NC(=O)[C@@H]1CCC(=O)N1 [Leuprorelin Acetate] | 0.854 |
| O=C(CCBr)N1CCN(C(=O)CCBr)CC1 [Pipobroman] | 0.832 |
| NC(=O)NO [Hydroxyurea] | 1.09 |
| CC1(C)CCC(CN2CCN(c3ccc(C(=O)NS(=O)(=O)c4ccc(NCC5CCOCC5)c([N+](=O)[O-])c4)c(Oc4cnc5[nH]ccc5c4)c3)CC2)=C(c2ccc(Cl)cc2)C1 | 1.04 |
| CN1CCN(c2ccc3nc(-c4c(N)c5c(F)cccc5[nH]c4=O)[nH]c3c2)CC1 [Dovitinib] | 1.05 |
| COC(=O)/C=C/C(=O)OC [Dimethyl fumarate] | 1.06 |
| CCOC(=O)c1ccc(C#Cc2ccc3c(c2)C(C)(C)CCS3)nc1 [Tazarotene] | 1.09 |
| O=c1[nH]c(=O)n([C@H]2C[C@H](O)[C@@H](CO)O2)cc1F [Floxuridine] | 1.24 |
| CCCc1cc(C)[nH]c(=O)c1CNC(=O)c1cc(-c2ccnc(N3CCN(C)CC3)c2)cc2c1cnn2C(C)C | 0.999 |
| CNC(=O)c1ccccc1Sc1ccc2c(/C=C/c3ccccn3)n[nH]c2c1 [Axitinib] | 0.981 |
| CCOC(N)=O [Urethane] | 0.987 |
| C[C@@H]1O[C@@H](O[C@H]2[C@H](Oc3cc(O)c4c(c3)O[C@H](c3ccc(O)cc3)CC4=O)O[C@H](CO)[C@@H](O)[C@@H]2O)[C@H](O)[C@H](O)[C@H]1O [Naringin] | 1.02 |
| OC[C@H]1O[C@@H](n2cnc3c2NC=NC[C@H]3O)C[C@@H]1O [Pentostatin] | 0.905 |
| C.CCN(CC)CCCC(C)Nc1ccnc2cc(Cl)ccc12.O=P(O)(O)O.O=P(O)(O)O (stereo not drawn) [Chloroquine diphosphate] | 0.913 |
| C[C@]12CC[C@H](O)CC1=CC[C@@H]1[C@@H]2CC[C@]2(C)C(c3cccnc3)=CC[C@@H]12 [Abiraterone] | 1.07 |
| CCS(=O)(=O)N1CC(CC#N)(n2cc(-c3ncnc4[nH]ccc34)cn2)C1 [Baricitinib] | 1 |
| O=NN(CCCl)C(=O)NCCCl [Carmustine] | 0.987 |
| CCCC(=O)O[C@]1(C(=O)CO)CC[C@H]2[C@@H]3CCC4=CC(=O)CC[C@]4(C)[C@H]3[C@@H](O)C[C@@]21C [Hydrocortisone butyrate] | 1.21 |
| Cl.N=C1CCCN1Cc1[nH]c(=O)[nH]c(=O)c1Cl.O=c1[nH]c(=O)n([C@H]2C[C@H](O)[C@@H](CO)O2)cc1C(F)(F)F.O=c1[nH]c(=O)n([C@H]2C[C@H](O)[C@@H](CO)O2)cc1C(F)(F)F | 1.23 |
| CC(C)(C#N)c1cc(Cn2cncn2)cc(C(C)(C)C#N)c1 [Anastrozole] | 1 |
| COc1ccc2c(c1OC)C(=O)O[C@@H]2[C@H]1c2c(cc3c(c2OC)OCO3)CC[NH+]1C.[Cl-] [Noscapine hydrochloride] | 1.04 |
